Results from PubChem BioAssay (Tox21).
Results filed as inconclusive are left out. Active and inactive are the calls of the source. Unless noted, calls follow the shape of the dose curve; as a rule, active = well fitted curve in the direction sought with a large enough effect in the repeat runs; inconclusive = weak or mixed curves; inactive = no such curve, though single readings can be large; an effect the other way counts as inactive or inconclusive.

Key:
[1] = molecular target: Thyrotropin receptor (Homo sapiens) (UniProt P16473); assay: qHTS assay to identify small molecule agonists of the thyroid stimulating hormone receptor (TSHR) signaling pathway (AID 1224843; calls by dose curve; also: nearly all actives have a fitted effect of over 45% in size)
How it was run: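 Agonist activity read as cAMP rise via d2/cryptate HTRF competition, 1 h room-temperature detection, in HEK293 cells expressing TSHR. Fifteen-point titrations, each run in triplicate, with a 30 min room-temperature incubation beforehand.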

[2] = qHTS assay to identify small molecule agonists of the hypoxia (HIF-1) signaling pathway - cell viability counter screen (AID 1224844; calls by dose curve; also: nearly all actives have a fitted effect of over 50% in size)
How it was run: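 HRE-bla ME-180; 0.5% dFBS; cpd 17 h, 37C, 5% CO2; CellTiter-Glo lum., 30 min RT, post-FRET read, same wells.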

[3] = qHTS assay to identify small molecule agonists of H2AX (AID 1224845; active = well fitted activation curve with a large enough effect in the signal ratio in the repeat runs, not every such curve was filed as active; the % refers to the signal ratio)
How it was run: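 Phospho-H2AX Ser139 measured by HTRF (ex 320 nm; em 665 and 620 nm) after 24 hr antibody incubation. Compounds, 15 concentrations, 0.76% DMSO, were applied to CHO-K1 cells for 3hr at 37C before lysis.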

[4] = qHTS assay to identify small molecule agonists of the hypoxia (HIF-1) signaling pathway (AID 1224846; active = well fitted activation curve with a large enough effect in the signal ratio in the repeat runs, not every such curve was filed as active; the % refers to the signal ratio)
How it was run: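 Reporter induction in HRE-bla ME-180 cells is taken as agonism: cells sit 5 hrs after plating, receive compounds or DMSO only, incubate 17 hrs at 37C under 5% CO2, and are loaded with CCF4-AM for beta-lactamase FRET measurement.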

[5] = qHTS assay to identify small molecule agonists of H2AX - cell viability counter screen (AID 1224847; calls by dose curve; also: top concentration of the series differs between compounds; nearly all actives have a fitted effect of over 30% in size)
How it was run: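 We seed wild-type CHO-K1 cells overnight, treat them for 3 hr at 37C with compounds in 15-concentration series, and quantify remaining viability by CellTiter-Glo luminescence.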

[6] = qHTS assay to identify small molecule antagonists of the estrogen related receptor (ERR) signaling pathway from Tox21 library (AID 1224848); also: nearly all actives have a fitted effect of over 50% in size
How it was run: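 Luciferase luminescence (ONE-Glo, 30 min room temperature) was the read-out. Cells of the NTP-supplied ERR line, 2,000 per well, were given 6 h at 37 C before compound addition in DMSO and 18 h exposure at 37 C.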

[7] = qHTS assay to identify small molecule agonists of the estrogen related receptor (ERR) signaling pathway from Tox21 library (AID 1224849; calls by dose curve; also: nearly all actives have a fitted effect of over 15% in size); conditions: ERR reporter cell line, ONE-Glo luciferase, 18 h; at 92.4 µM (top of the series) unless noted
How it was run: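 Tox21 compounds tested for ERR agonism in an NTP reporter cell line: 18 h treatment at 37 C, then ONE-Glo luminescence.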

[8] = qHTS RealTime-Glo MT Cell Viability Assay in HepG2 cells - 24 hour (AID 1224867); also: nearly all actives have a fitted effect of over 50% in size
How it was run: (§1)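 Compound treatment began 5 h after plating HepG2 cells (600/well) with NanoLuc luciferase and prosubstrate. Plates stayed at 37 C for 40 h; luminescence was captured at six time points, 0 h through 40 h.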

[9] = A CellTox Green Cytotoxicity Assay to monitor cytotoxicity in HEK293 cells - 0 hour (AID 1224869); also: nearly all actives have a fitted effect of over 50% in size
How it was run: (§2)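 Tox21 screen in HEK293: membrane-impermeant cyanine dye fluoresces on binding dead-cell DNA; compound pinned 5 h post-seeding, plates held at 37 C, signal read repeatedly through 40 h.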

[10] = qHTS RealTime-Glo MT Cell Viability Assay in HepG2 cells - 40 hour (AID 1224870); also: nearly all actives have a fitted effect of over 50% in size
How it was run: (§3)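 Real-time viability: cells seeded at 600 per well together with NanoLuc and cell-permeant prosubstrate, compounds added after 5 h incubation. Luminescence tracked at 0, 8, 16, 24, 32 and 40 h of exposure.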

[11] = A CellTox Green Cytotoxicity Assay to monitor cytotoxicity in HEK293 cells - 40 hour (AID 1224871); also: nearly all actives have a fitted effect of over 45% in size
How it was run: as §2

[12] = qHTS RealTime-Glo MT Cell Viability Assay in HEK293 cells - 16 hour (AID 1224872)
How it was run: (§4)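 Quantitative high-throughput screen of the Tox21 10K library in HEK293: cells and RealTime-Glo reagents plated together, compound added at 5 h, luminescence monitored through 40 h at 37 C.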

[13] = qHTS RealTime-Glo MT Cell Viability Assay in HepG2 cells - 8 hour (AID 1224873); also: nearly all actives have a fitted effect of over 55% in size
How it was run: as §3

[14] = qHTS RealTime-Glo MT Cell Viability Assay in HEK293 cells - 40 hour (AID 1224874); conditions: RealTime-Glo luminescence; max response: hits give low values; also: nearly all actives have a fitted effect of over 50% in size
How it was run: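 HEK293 + NanoLuc + prosubstrate, 600 cells/well; 5 h, 37 C/5% CO2; compound 23 nL in DMSO by pintool; 37 C; luminescence read at 0, 8, 16, 24, 32 and 40 h time points.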

[15] = A CellTox Green Cytotoxicity Assay to monitor cytotoxicity in HEK293 cells - 24 hour (AID 1224875); also: nearly all actives have a fitted effect of over 45% in size
How it was run: as §2

[16] = A CellTox Green Cytotoxicity Assay to monitor cytotoxicity in HepG2 cells - 16 hour (AID 1224876); also: nearly all actives have a fitted effect of over 45% in size
How it was run: (§5)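 Measurements at 0, 8, 16, 24, 32 and 40 h of treatment captured CellTox Green fluorescence in HepG2 cells that had been co-plated with reagent and preincubated 5 h at 37 C/5% CO2.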

[17] = qHTS RealTime-Glo MT Cell Viability Assay in HepG2 cells - 32 hour (AID 1224877); also: nearly all actives have a fitted effect of over 55% in size
How it was run: as §1

[18] = A CellTox Green Cytotoxicity Assay to monitor cytotoxicity in HepG2 cells - 24 hour (AID 1224878); also: nearly all actives have a fitted effect of over 45% in size
How it was run: as §5

[19] = A CellTox Green Cytotoxicity Assay to monitor cytotoxicity in HepG2 cells - 40 hour (AID 1224879); also: nearly all actives have a fitted effect of over 40% in size
How it was run: as §5

[20] = qHTS RealTime-Glo MT Cell Viability Assay in HEK293 cells - 32 hour (AID 1224868)
How it was run: as §4
% is scaled to controls: 0 for no effect and ±100 for the full control effect.

Chain of Thyrotropin receptor (Homo sapiens) (P16473 whole entry, looked up): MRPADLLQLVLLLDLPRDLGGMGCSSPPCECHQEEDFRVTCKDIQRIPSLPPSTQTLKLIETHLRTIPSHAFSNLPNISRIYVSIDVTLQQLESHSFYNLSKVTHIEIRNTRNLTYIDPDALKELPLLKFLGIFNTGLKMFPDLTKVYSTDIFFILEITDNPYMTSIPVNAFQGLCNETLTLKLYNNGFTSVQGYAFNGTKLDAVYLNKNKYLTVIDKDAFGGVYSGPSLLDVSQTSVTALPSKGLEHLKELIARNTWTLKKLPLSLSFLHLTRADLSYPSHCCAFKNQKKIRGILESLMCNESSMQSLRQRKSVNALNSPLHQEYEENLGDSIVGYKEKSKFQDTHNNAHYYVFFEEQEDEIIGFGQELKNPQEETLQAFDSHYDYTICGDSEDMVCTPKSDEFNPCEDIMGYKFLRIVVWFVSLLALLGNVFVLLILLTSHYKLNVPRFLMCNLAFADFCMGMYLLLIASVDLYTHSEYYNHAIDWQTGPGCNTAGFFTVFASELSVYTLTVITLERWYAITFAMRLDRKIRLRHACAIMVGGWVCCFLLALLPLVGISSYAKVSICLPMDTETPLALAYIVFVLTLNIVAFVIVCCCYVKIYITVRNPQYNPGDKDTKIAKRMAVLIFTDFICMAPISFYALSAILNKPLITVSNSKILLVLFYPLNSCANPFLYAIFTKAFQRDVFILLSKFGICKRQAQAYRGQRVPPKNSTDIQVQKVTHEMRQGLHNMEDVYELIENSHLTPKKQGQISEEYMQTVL

CS(=O)(=O)c1ccc(C(=O)C2C(=O)CCCC2=O)c(Cl)c1COCC(F)(F)F
inactive: Potency [1] | Potency [2] | outcome [3] | outcome [4] | Potency [5] | Potency [6] | activity change, positive = activation [7] -5.95% | Potency [8] | outcome [9] | Potency [10] | Potency [11] | Potency [12] | outcome [13] | max response [14] 2.82% | Potency [15] | Potency [16] | Potency [17] | Potency [18] | Potency [19]

NNC(N)=O
inactive: Potency [1] | Potency [2] | outcome [3] | Potency [5] | Potency [8] | Potency [20] | outcome [9] | Potency [10] | Potency [11] | Potency [12] | outcome [13] | max response [14] 0.384% | Potency [15] | Potency [16] | Potency [17] | Potency [18] | Potency [19]

CCCN1CCC[C@@H]2Cc3[nH]ncc3C[C@H]21
inactive: Potency [1] | Potency [2] | outcome [3] | Potency [5] | Potency [6] | activity change, positive = activation [7] 0.879% [at 42.5 µM] | Potency [8] | Potency [20] | outcome [9] | Potency [10] | Potency [11] | outcome [13] | max response [14] 2.6% | Potency [15] | Potency [16] | Potency [17] | Potency [18] | Potency [19]

CC(=O)OCC1=C(C(=O)O)N2C(=O)[C@@H](N)[C@H]2SC1
inactive: activation [1] 9.8% [at 19 µM] | activity change, negative = cytotoxicity [2] -17.2% [at 15.8 µM] | activation (H2AX phosphorylation) [3] 0.102% [at 31.6 µM] | activity change, negative = cytotoxicity [5] 3.73% [at 31.6 µM] | activity, negative = inhibition [6] 15.1% [at 19 µM] | activity change, positive = activation [7] 9.57% [at 19 µM] | activity change, negative = cytotoxicity [8] 0.275% [at 15.8 µM] | cytotoxicity [9] 1.32% [at 15.8 µM] | activity change, negative = cytotoxic [10] 3.09% [at 15.8 µM] | cytotoxicity increase [11] -4.55% [at 15.8 µM] | viability change, negative = cytotoxic [13] 1.05% [at 15.8 µM] | max response [14] 21.8% | activity change [15] 11.8% [at 15.8 µM, hits give high values] | cytotoxicity increase [16] 0.706% [at 15.8 µM] | activity change, negative = cytotoxic [17] 0.0723% [at 15.8 µM] | cytotoxicity [18] 0.21% [at 15.8 µM] | cytotoxicity increase [19] -2.77% [at 15.8 µM]

O=c1[nH]oc2c1CCNC2
inactive: Potency [1] | Potency [2] | outcome [3] | Potency [5] | Potency [6] | activity change, positive = activation [7] 0.599% [at 42.5 µM] | Potency [8] | Potency [20] | outcome [9] | Potency [10] | Potency [11] | Potency [12] | outcome [13] | max response [14] 5.54% | Potency [15] | Potency [17]

Cl/C=C/CCl
inactive: Potency [1] | Potency [2] | outcome [3] | Potency [5] | Potency [6] | activity change, positive = activation [7] 5.39% | Potency [8] | Potency [20] | outcome [9] | Potency [10] | Potency [11] | outcome [13] | max response [14] 7.85% | Potency [15] | Potency [16] | Potency [17] | Potency [18] | Potency [19]

CCC(C)(C#N)N=NC(C)(C#N)CC (centres undefined)
inactive: Potency [1] | Potency [2] | outcome [3] | Potency [5] | Potency [6] | activity change, positive = activation [7] 3.15% | Potency [8] | Potency [20] | outcome [9] | Potency [10] | Potency [11] | Potency [12] | outcome [13] | max response [14] 2.46% | Potency [15] | Potency [16] | Potency [17] | Potency [18] | Potency [19]
